BAZ2B block = qHTS Assay for Inhibitors of BAZ2B; Bromodomain adjacent to zinc finger domain protein 2B (Homo sapiens), Q9UIF8; AlphaScreen BAZ2B-H3K14Ac peptide displacement; Potency, µM (series often up to 114 µM), for the others: at the top dose activity change, negative = inhibition, usual class: inhibitors; hit rate 4.4% among 360,000; AID 504333, 2011; further: on the % scale 0 is the no-effect control and ±100 the full control effect; nearly all actives have a fitted effect of over 60% in size
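AlphaScreen luminescence quantifies BAZ2B engagement of H3K14Ac peptide; the protein and biotinylated peptide are both at 50 nM final, buffer PBS pH 7.4 with 0.01% Tween-20, all steps at room temperature.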
JMJD2A Tudor inh = qHTS Assay for Inhibitors of JMJD2A-Tudor Domain. Lysine-specific demethylase 4A (Homo sapiens), O75164. AlphaScreen JMJD2A-Tudor / H3K4me3 peptide binding. Potency, µM (top dose mostly 114 µM), without a hit: top-dose activity change, negative = inhibition, actives largely listed as inhibitors. hit rate 4.4% among 390,000; further: on the % scale 0 is the no-effect control and ±100 the full control effect; nearly all actives have a fitted effect of over 50% in size
VDR inhibitor = Inhibitors of the vitamin D receptor (VDR): qHTS. hit rate 0.93% among 400,000. VDR-SRC2-3 peptide fluorescence polarization, 2 h. Potency, µM, for the others: max response, negative = inhibition, most hits filed as inhibitors. Vitamin D3 receptor (Homo sapiens), P11473; further: on the % scale 0 is the no-effect control and ±100 the full control effect
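Measured by FP: displacement of SRC2-3 coactivator peptide from VDR by library compounds, following a two-hour ambient incubation.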
PLK1 PBD inh = qHTS for Inhibitors of PLK1-PDB (polo-like kinase 1 - polo-box domain): Primary Screen. Serine/threonine-protein kinase PLK1 (Homo sapiens), P53350. Plk1 PBD binding of FITC phosphopeptide, fluorescence polarization. Potency, µM, without a hit: max response, negative = inhibition, actives largely listed as inhibitors. hit rate 2.8% among 360,000; further: series mostly up to about 57 µM; on the % scale 0 is the no-effect control and ±100 the full control effect; nearly all actives have a fitted effect of over 65% in size
Target sequence (P53350 whole entry, looked up, the tested form may be a part): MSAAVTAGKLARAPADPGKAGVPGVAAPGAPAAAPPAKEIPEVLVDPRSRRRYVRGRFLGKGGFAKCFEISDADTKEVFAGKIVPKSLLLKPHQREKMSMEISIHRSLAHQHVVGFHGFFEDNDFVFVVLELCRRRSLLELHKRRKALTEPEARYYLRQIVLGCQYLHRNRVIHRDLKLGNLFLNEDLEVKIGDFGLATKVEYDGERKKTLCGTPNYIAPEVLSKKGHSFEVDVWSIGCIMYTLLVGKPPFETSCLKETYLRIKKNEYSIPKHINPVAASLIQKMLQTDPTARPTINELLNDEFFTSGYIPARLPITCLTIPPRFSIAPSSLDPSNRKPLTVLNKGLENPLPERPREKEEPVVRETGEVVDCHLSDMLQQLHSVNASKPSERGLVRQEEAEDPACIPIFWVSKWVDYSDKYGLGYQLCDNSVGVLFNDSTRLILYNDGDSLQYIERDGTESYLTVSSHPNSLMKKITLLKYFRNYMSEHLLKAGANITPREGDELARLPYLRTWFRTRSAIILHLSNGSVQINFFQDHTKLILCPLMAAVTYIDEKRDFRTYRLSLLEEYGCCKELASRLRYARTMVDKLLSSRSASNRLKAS
HP1b binding inh = HTS for Inhibitors of HP1-beta Chromodomain Interactions with Methylated Histone Tails; Chromobox protein homolog 1 (Homo sapiens), P83916; AlphaScreen HP1-beta / biotin-H3K9me3 peptide binding; Potency, µM (series often up to 114 µM), for the others: top-dose activity change, negative = inhibition, usual class: inhibitors; hit rate 0.56% among 390,000; AID 540317, 2011; further: nearly all actives have a fitted effect of over 70% in size
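AlphaScreen: HP1-beta (50 nM) preformed 30 min with biotin-H3(1-18)K9me3 peptide (50 nM) in PBS pH 7.4, 0.01% Tween-20. Compound added for 30 min at RT, then streptavidin donor/nickel chelate acceptor beads (10 ug/mL) for 30 min.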
L3MBTL1 inh = qHTS Assay for the Inhibitors of L3MBTL1; Lethal(3)malignant brain tumor-like protein 1 (Homo sapiens), Q9Y468; AlphaScreen L3MBTL1–H3K9me1 peptide binding; Potency, µM (highest dose often 57.1 µM), inactives show at the highest dose activity, negative = inhibition, actives largely listed as inhibitors; hit rate 0.66% among 230,000; AID 485360, 2010; further: on the % scale 0 is the no-effect control and ±100 the full control effect; nearly all actives have a fitted effect of over 60% in size
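Displacement of a biotinylated histone H3(1-15) peptide monomethylated at Lys9 (75 nM) from L3MBTL1 (50 nM) was measured by AlphaScreen after a 30 min room-temperature compound incubation; cefsulodin titration served as intraplate control.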
* marks the source's active call; other numbers are inactive results; ? = inconclusive; · = not tested or not shown; ! = not confirmed by another sample; [ ] = remark or other dose. Most compounds without a hit are left out; they make up all but 6.9% or so of the library. The call rests on the fitted dose curve; in most records, active means well fitted curve in the direction sought with a large enough effect; inconclusive means small, poorly fitted or top-dose-only effect, or another doubt; inactive means no such curve, though single readings can be large; an effect the other way counts as inactive or inconclusive. Potency means the concentration at half of the fitted maximal effect.

SMILES	BAZ2B block	JMJD2A Tudor inh	VDR inhibitor	PLK1 PBD inh	HP1b binding inh	L3MBTL1 inh
Cc1[nH]c(=S)sc1Cc1ccc(Cl)c(Cl)c1	-35%	·	·	·	·	-11%
O=C(O)c1ccn2c(C(=O)c3ccc(Cl)cc3)c(-c3ccccc3)cc2c1	-35%	-21%	-6%	38µM*	-4%	-23%
Cc1nn(-c2ccc(Cl)cc2)c(Cl)c1/C=N/NC(=O)c1ccc(NS(=O)(=O)c2cccs2)cc1	·	-17%[11.4 µM]	?	24µM*	-23%	·
CCOC(=O)c1sc2nc3c(SCCC(=O)O)cc(C(=O)c4cc(OC)ccc4O)cn3c(=O)c2c1C	35µM*	14µM*	-4%	?	-12%	?
CC1=NN(c2ccc(C)cc2)C(=O)/C1=C/c1ccc(-c2cc([N+](=O)[O-])ccc2O)o1	2%	32µM*	-6%	?	32µM*	32µM*
COc1cc(C(=O)OCC(=O)Nc2ccc(S(=O)(=O)NC3=NCCCCC3)cc2)cc(OC)c1OC	·	-15%	-4%	-3%	38%	-1%
NS(=O)(=O)c1ccc(CCNC(=O)/C=C/c2ccc([N+](=O)[O-])cc2)cc1	-6%	-14%	6%	-10%	6%	·
CCN(CC)C(=O)[C@H]1C[C@H](CC(=O)NCc2cccc(C(F)(F)F)c2)C(=O)N2CCc3c([nH]c4cc(-c5ccco5)ccc34)[C@]12C	·	?	-1%	-6%	?	-11%
COc1ccc(CCNC(=O)C2=C(C)C(=O)OC23CCCCC3)c(OC)c1	-11%	-23%	-27%	·	11%	·
COc1ccc2[nH]c3c(=O)n(Cc4ccc(C(=O)N5CCC(C(N)=O)CC5)cc4)c(=S)[nH]c3c2c1	?	4µM*	?	21µM*	?	9%
CC(C)(C)c1cc(CCC(=O)NN)cc(C(C)(C)C)c1O	4%	-28%	12%	-3%	12%	·
CCN1CCc2nc(N)sc2C1	-15%	3%	89µM*	4.2µM*	-20%	2%
N#C/C(=C\c1ccc(O)c(O)c1)C(=O)Nc1ccccc1	13µM*	?	13µM*!	5%	?	-21%
CC1CCC/C(=N/Nc2nc3ccccc3s2)C1 (stereo unspecified)	?	?	-6%	30µM*	?	-54%
Fc1cccc(CCN2CCNC[C@@H]2Cc2ccccc2)c1	·	56µM*	-11%	-18%	14%	·
COc1ccc(C(=O)C2CCCN(Cc3cccn3-c3ccc(Cl)cn3)C2)c(OC)c1 (stereo unspecified)	56µM*	-29%	-8%	-1%	-16%	-9%
CC(C)C[C@@H](CN)NC(=O)c1nc[nH]c1C(=O)N[C@@H](Cc1ccccc1)C(=O)CNC[C@H](C)NC(=O)c1nc[nH]c1C(=O)N[C@@H](CC(C)C)C(=O)O	·	56µM*	-22%	-27%	49%	·
Cc1ccc(/C=N/n2cnc3sc(C)c(C)c3c2=O)o1	-23%	-16%	?	21µM*	-19%	-14%
COc1cccc(N2CCN(Cc3ccsc3)CC2)c1	-33%	-35%	8%	-2%	-1%	·
COc1ccc(C(=O)N/N=C(/C)c2ccc(N3CCCCC3)cc2)cc1	2%	50µM*	?	30µM*	8%	-4%
CCCC[C@]12Cc3cc(OC)c(OC)cc3C(O1)C1=C(O2)C(=O)c2ccccc2C1=O	7.1µM*	·	·	·	·	·
COC(=O)c1c(NC(=O)CSc2ccccc2N)sc(C)c1C	·	-15%	4%	-12%	13%	·
COc1ccc(-c2cn3cc(C)ccc3n2)cc1OC	-6%	-15%	-2%	-3%	25%	0%
Cc1cc([N+](=O)[O-])cc(/C=N\NC(=O)C2COc3ccccc3O2)c1O (stereo unspecified)	28µM*	50µM*	-10%	-4%	30%	25µM*
CCSc1nc2ccccc2n1CC(N)=O	9%	-15%	7%	-6%	19%	-5%
SMILES	BAZ2B block	JMJD2A Tudor inh	VDR inhibitor	PLK1 PBD inh	HP1b binding inh	L3MBTL1 inh
CCN(CC)c1ccc(NC(=O)C2CCN(S(=O)(=O)c3c(C)noc3/C=C/c3ccccc3F)CC2)c(C)c1	-16%	-25%	4%	·	7%[57 µM]	·
O=C(CCC1COc2ccccc2O1)Nc1ncccc1O (stereo unspecified)	?	50µM*	-11%	-3%	8%	-5%
COc1cccc(N(CC(=O)N2CCOCC2)S(C)(=O)=O)c1	30%	0%	-20%	-15%	27%	34%[2.29 µM]
COc1ccccc1N1CCN(C(=O)C2CC2)CC1	·	-4%	9%	-9%	20%	·
C=CCN(C(=O)CCC(=O)Nc1cc(C)on1)C(C(=O)NC1CCCC1)c1cccnc1 (stereo unspecified)	11%	-11%	15%	-7%	7%	0%
CC1CC(C)(C)N2C(=O)C3(Nc4ccccc4S3)c3cccc1c32 (stereo unspecified)	50µM*	50µM*	5%	-26%	-2%	·
C=CCc1ccccc1OCC(O)CNC(C)C (stereo unspecified)	-12%	-17%	-3%	-8%	14%	3%
CCOP(=O)(OCC)C(O)c1cc(OC)c(OC)c(OC)c1 (stereo unspecified)	1%	-9%[57.1 µM]	-12%	-16%	54%	?
CCc1ccccc1N(C)C(=O)Cc1c(C(=O)O)c(C)cn1C	-5%	-8%	8%	·	19%	·

Bioassay records deposited in PubChem by National Center for Advancing Translational Sciences (NCATS).
